Records with an inconclusive call do not appear. Entries that show only a call come without a potency. Values without a mark were called inactive. The source made the active and inactive calls. Calls come from the whole dose curve; as a rule, active = well fitted activation curve with a large enough effect in the repeat runs; inconclusive = weak or mixed curves; inactive = flat fitted curve, though single readings scatter.
Assay: A CellTox Green Cytotoxicity Assay to monitor cytotoxicity in HepG2 cells - 16 hour (AID 1224876); note: nearly all actives have a fitted effect of over 45% in size
Conditions: CellTox Green fluorescence; series mostly up to 76.8 µM
Excerpt: National Center for Advancing Translational Sciences [NCATS]
NIH Chemical Genomics Center [NCGC]
U.S. Environmental Protection Agency [EPA]
National Institutes of Environmental Health Sciences [NIEHS]
National Toxicology Program [NTP]
Cell-based models are critical for drug discovery. Determining the natural cytotoxic effects resulting from test compounds is an essential research activity. A CellTox Green Cytotoxicity Assay to monitor cytotoxicity in real time of continues cell culture during 40 hours of the compound treatment was used to screen Tox21 10K library compounds in HepG2 cells. CellTox Green Cytotoxicity Assay is a nonlytic, homogeneous, biofluorescent method to measure cytotoxicity in cell culture after experimental manipulation. The assay system uses a proprietary asymmetric cyanine dye that is excluded from viable cells but preferentially stains the dead cell's DNA. […] Viable cells produce no appreciable increases in fluorescence. Therefore, the fluorescence signal produced by the binding interaction with dead cell DNA is proportional to cytotoxicity.
The mixture of HepG2 cell suspension and reagents were dispensed at 600cells/6 ul/well in 1536-well tissue culture treated black solid bottom plates using a Multidrop dispenser. After the assay plates were incubated at a 37 C/5% CO2 incubator for 5 hours, 23 nL of compounds dissolved in DMSO, positive and negative controls was transferred to the assay plate by a pintool work station. The plates were incubated at 37 C for 40 hours. The fluorescence intensity were measured at 0h, 8h, 16h, 24h, 32h and 40h time points using ViewLux plate reader during compound treatment.
With CN1C(CCl)Nc2cc(Cl)c(S(N)(=O)=O)cc2S1(=O)=O (stereo not given) the Potency was “inactive”.
For CC(C)(O)CCCC1=CCC(C=O)CC1 (stereo not given), the Potency was “inactive”.
With CCN(CC)CC the Potency was “inactive”.
Molecule NC[C@H]1O[C@H](O[C@H]2[C@H](O)[C@@H](O[C@H]3O[C@H](CO)[C@@H](O)[C@H](N)[C@H]3O)[C@H](N)C[C@@H]2N)[C@H](N)[C@@H](O)[C@@H]1O has a cytotoxicity increase of 0.586% [at 15.8 µM].
With NNC(=O)CCCCC(=O)NN the Potency was “inactive”.
With CCCCN=C(N)N=C(N)N the Potency was “inactive”.
For COc1ccccc1N1CCN(CC(O)COc2cc(OC)c(OC)c(OC)c2)CC1 (stereo not given), the Potency was “inactive”.
With O=C(OOC(=O)c1ccccc1)c1ccccc1 the Potency was “inactive”.
With O=C(c1ccccc1)c1cccc(O)c1 the Potency was “inactive”.
With O=C1CC2(CCCC2)CC(=O)N1CCNCC1COc2ccccc2O1 (stereo not given) the Potency was “inactive”.
In the case of COC(=O)c1cc(Cl)c(NC(C)=O)cc1OC, the Potency was “inactive”.
With CC(C)OC(=O)C(C(=O)OC(C)C)=C1SC=CS1 the Potency was “inactive”.
For Cc1cc(O)c(Cl)cc1C, the Potency was 49 µM (active).
In the case of COCc1nnc(-c2ccc[n+]([O-])c2)n1-c1c(Cl)c(Cl)cc2[nH]c(=O)c(=O)[nH]c12, the Potency was “inactive”.
For Cc1cc(N)no1, the Potency was “inactive”.
For Cc1ccc(N)nc1, the Potency was “inactive”.
For CCCCCC(CC)OC(=O)CCCOc1ccc(Cl)cc1Cl (stereo not given), the Potency was “inactive”.
With OCCC(F)(F)C(F)(F)C(F)(F)C(F)(F)C(F)(F)C(F)(F)F the Potency was “inactive”.
In the case of NC(=O)CC[C@@H](N)C(=O)O, the Potency was “inactive”.
With O=C[C@@H](O)[C@H](O)[C@H](O)CO the Potency was “inactive”.
With O=S(=O)(O)c1ccc(Cl)cc1 the Potency was “inactive”.
With CCc1ncc(C)[nH]1 the Potency was “inactive”.
In the case of C/C(=N\O)c1ccc(OCC(=O)N2CCCCC2)cc1, the Potency was “inactive”.
For CCCCCCCCCCCCCC(=O)OCC, the Potency was “inactive”.
In the case of CCCC(C)C(O)CC (stereo not given), the Potency was “inactive”.
With CCO/C=C1\N=C(c2ccccc2)OC1=O the Potency was “inactive”.
In the case of N#CC1(N)CCCCC1, the Potency was “inactive”.
In the case of CC1(C)S[C@@H]2[C@H](NC(=O)Cc3ccccc3)C(=O)N2[C@H]1C(=O)O (tested in a mixture with another compound), the Potency was “inactive”.
In the case of CC(=O)SC[C@@H](C)C(=O)N1CCC[C@H]1C(=O)N[C@@H](Cc1ccccc1)C(=O)O, the Potency was “inactive”.
With CNCCc1ccccn1 the Potency was “inactive”.
With C=CC(=O)OCC[N+](C)(C)C the Potency was “inactive”.
In the case of CCOC(=O)[C@H](CCc1ccccc1)N[C@H]1CS[C@H](c2cccs2)CN(CC(=O)O)C1=O, the Potency was “inactive”.
In the case of C=CCN1CCc2nc(N)sc2CC1, the Potency was “inactive”.
For COC(=O)c1ccc(C(=O)O)cc1, the Potency was “inactive”.
In the case of C=COCCCCO, the Potency was “inactive”.
In the case of CCCc1ncc(C(=O)O)s1, the Potency was “inactive”.
For COc1cc2nc(N3CCN(C(=O)C4CCCO4)CC3)nc(N)c2cc1OC (stereo not given), the Potency was “inactive”.
In the case of Cc1ccc(S(=O)(=O)NC(=O)NN2CC3CCCC3C2)cc1 (stereo not given), the Potency was “inactive”.
For CC[C@@]1(c2ccccc2)NC(=O)N(C)C1=O, the Potency was “inactive”.
For CCOc1ccccc1OCCN[C@H](C)Cc1ccc(OC)c(S(N)(=O)=O)c1, the Potency was “inactive”.

Reference: PubChem BioAssay (Tox21)
Potency is the fitted concentration of half-maximal effect.
